Source: PubChem (National Center for Advancing Translational Sciences (NCATS))
In the library only some 21% were active in any assay of this set; here they are far more common.
Shiga inhibitor – inhibitors of Shiga toxin in Vero cells; Vero cells, Shiga toxin protein synthesis inhibition reporter; inhibition, % at 38.7 µM; 290,000 tested, 9.2% active; in the data active means inhibition mostly above about 28%, no sharp cut-off; inactive means mostly below about 43%; further: 0% is about no effect
Pf growth 48h – P. falciparum growth inhibition at 48 hours (one generation) | AID 504832 | Potency, µM (highest dose often 28.7 µM), without a hit: top-dose activity change, negative = inhibition, most hits filed as inhibitors | P. falciparum luciferase growth in erythrocytes, 48 h | 310,000 tested, 5.9% active; active means well fitted inhibition curve with a large enough effect; inconclusive means small, poorly fitted or top-dose-only effect, or another doubt; inactive means no such curve, though single readings can be large or run the other way; further: potency means the concentration at half of the fitted maximal effect; on the % scale 0 is the no-effect control and ±100 the full control effect
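First compound was added to culture medium, then infected red cells at 0.1% parasitemia and 2% hematocrit (final). After incubation at 37 C under 5% CO2, luciferase detection reagent was dispensed and light output recorded.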
SARS PLP yeast – inhibitors of SARS-CoV papain-like protease in yeast | S. cerevisiae expressing SARS-CoV PLpro, growth rescue | Potency, µM (highest dose often 32.9 µM), for inactives: top-dose activity, positive = growth rescue, hits mostly activators | 330,000 tested, 0.19% active | AID 485353; further: potency means the concentration at half of the fitted maximal effect; 0% is about no effect; nearly all actives have a fitted effect of over 55% in size
NS1 function inh – inhibitors of influenza NS1 protein function | Potency, µM (doses to about 46.1 µM), for inactives: at the highest dose activity, positive = more growth | 270,000 tested, 0.4% active; further: potency means the concentration at half of the fitted maximal effect; actives are rising curves; nearly all actives have a fitted effect of over 50% in size
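OD600 was taken as the measure of yeast growth restored by compound in an NS1-expressing S. cerevisiae strain. Cells had been washed out of glucose medium and diluted 1:100 into galactose -URA medium, pH 6.0.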
Pf growth 96h – P. falciparum growth inhibition at 96 hour, primary screen for plastid delayed-death inhibitors; AID 504834; Potency, µM (highest dose often 28.7 µM), for inactives: at the highest dose activity change, negative = inhibition, actives largely listed as inhibitors; P. falciparum luciferase reporter growth, 96 h; 320,000 tested, 6.9% active; active means well fitted inhibition curve with a large enough effect; inconclusive means small, poorly fitted or top-dose-only effect, or another doubt; inactive means no such curve, though single readings can be large or run the other way; further: potency means the concentration at half of the fitted maximal effect; on the % scale 0 is the no-effect control and ±100 the full control effect
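P. falciparum expressing integrated firefly luciferase grown in erythrocytes (2% hematocrit, 0.05% parasitemia final) with compounds for 96 hours at 37 C, 5% CO2. Growth inhibition read as loss of luminescence after adding luciferase detection reagent.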
Cycloheximide cs – affects cycloheximide protein synthesis inhibition readout, counter-screen. cell reporter, cycloheximide protein synthesis inhibition counterscreen. max response, %. 300,000 tested, 12% active; in the data active means max response mostly above about 13%, no sharp cut-off; inactive means mostly below about 14%; further: read at 38.3 µM for the half of the compounds with a filed dose; 0% is about no effect
An asterisk follows results filed as active; i = inactive; ? = inconclusive; · = not tested or not shown; [ ] = dose if it differs, or a comment. Unless noted, the call rests on the fitted dose curve.

SMILES	Shiga inhibitor	Pf growth 48h	SARS PLP yeast	NS1 function inh	Pf growth 96h	Cycloheximide cs
O=C(CSC1=NCCS1)N1CCN(c2ccc(Cl)cc2)CC1	-23.4	1.2%	3.6%	-9.6%	12.6%	-3.0
CCN(CC)S(=O)(=O)c1cccc(NC(=S)NC(=O)/C=C/c2ccc(S(=O)(=O)N3CCOCC3)cc2)c1	-4.6	?	2.0%	8.9%	4.65µM*	-2.0
Cc1nnc(NC(=O)CSc2nnc(NC(=O)C(C)(C)C)s2)s1	-5.5	-51.4%[1.15 µM]	-1.0%	1.2%	-7.7%	-9.1
CC(CN1c2ccccc2Sc2ccccc21)N(C)C (stereo unspecified)	4.3	?	-0.3%	-29.8%	?	-3.5
COc1ccc(C(=O)NCc2nnc(SCC(=O)N3CCCc4ccccc43)o2)cc1OC	15.1	?	2.4%	·	-9.4%	3.6
CCOc1ccc(NC(=O)C(C)Sc2nccn2C)cc1 (stereo unspecified)	9.3	47.3%	-1.1%	-15.9%	-0.3%	16.9*
CC(C)C[C@@]12C(=O)N(c3cccc(Cl)c3)C(=O)N1[C@H](c1ccc(Br)cc1)[C@@H]1C(=O)N(C(C)(C)C)C(=O)[C@@H]12	·	3.7µM*	-5.2%	·	4.15µM*	·
CCCCSc1cnn(-c2ccccc2)c(=O)c1SCCCC	-1.3	11.7µM*	-26.8%	0.2%	11.7µM*	-3.2
O=C(Cc1ccccc1)Oc1ccc([N+](=O)[O-])cc1	-8.6	-18.6%	-1.8%	13.2%	?	2.5
CCOC(=O)CSc1nc(-c2ccc3c(c2)OCO3)ccc1C#N	77.6*	27.3%	2.6%	12.8%	0.6%	51.5*
CS(=O)(=O)N(CCc1ccccc1)CC(=O)NCc1ccco1	-7.8	-2.3%	5.0%	-2.0%[9.22 µM]	0.0%	-1.9
COc1cccc(/C=N/NC(=S)Nc2cccc(S(=O)(=O)N(C)C)c2)c1	23.6	?	-0.7%	10.2%	2.6%	11.1
O=C(Nc1ccc(Oc2ccccc2)cc1)c1ccc(Cn2c(=O)[nH]c3ccsc3c2=O)cc1	-13.9	18.0%	-3.2%	-28.5%	13.1µM*	-5.7
C/C(=N\NC(=O)c1ccccn1)c1ccc(C(=O)O)s1	74.2*	92.2%	1.4%	0.2%	-1.7%	45.0*
O=C(OCc1ccc(C(=O)c2ccccc2)cc1)c1cccc(-c2nnc(-c3ccccc3)o2)c1	63.7*	33.6%	-3.2%	14.5%	167.4%	22.2*
O=C(CC1CC2CCC1C2)Nc1nc(-c2ccccn2)cs1 (stereo unspecified)	78.4*	2.62µM*	-15.0%	1.0%	4.65µM*	46.4*
CC(C)NC(=O)CSc1nnc(-c2ccncc2)n1-c1ccccc1	-19.1	37.6%	-9.1%	0.1%	·	10.2
CCOc1ccccc1NC(=O)Nc1ccccn1	-19.2	?	-0.9%	-38.4%	?	4.3
Cc1ncoc1C(=O)Nc1cccc(Cl)c1C	14.7	38.8%	1.2%	-4.1%	6.8%	16.1*
COc1ccc(N(C)C(=O)c2oc(=O)c3ccccc3c2-c2ccccc2)c(OC)c1	6.4	?	0.0%	-9.0%	?	-1.7
CCC(=O)Nc1cc(C(C)(C)C)ccc1C(C)=O	6.0	-6.5%	-12.8%	-11.6%	-16.2%	-5.7
Cc1c(C#N)c(O)n(C)c(=O)c1N=Nc1ccc(S(N)(=O)=O)cc1	107.7*	22.9%	0.4%	·	23.7%	27.1
CC(CCc1ccccc1)NC(=O)CNC(=S)N(Cc1cccs1)C1CCCC1 (stereo unspecified)	23.7	?	-4.6%	·	-31.7%	-2.6
CC1(CCc2ccc(O)cc2)NC(=O)NC1=O (stereo unspecified)	3.9	·	1.9%	-14.0%	0.0%	-4.7
Cc1ccc(-c2nc(-c3cccnc3)no2)c(C)c1	108.1*	?	-5.2%	-67.4%	-11.8%	35.9*
SMILES	Shiga inhibitor	Pf growth 48h	SARS PLP yeast	NS1 function inh	Pf growth 96h	Cycloheximide cs
Nc1nnc(Cc2ccc(F)cc2)s1	-3.5	10.4µM*	-0.4%	-0.8%	1.9%	-0.5
C#CCN1C(C)=C(C(=O)OC)C(c2cccc([N+](=O)[O-])c2)C(C(=O)OCC)=C1C (stereo unspecified)	·	13.1µM*	·	-43.8%	?	·
COc1ccc(NC(=O)CSC2=NCCN2)cc1	11.2	-3.0%	0.6%	·	?	26.4
CN(C)CCCNC(=S)N(CCO)Cc1cc2cc3c(cc2[nH]c1=O)OCO3	·	-3.7%	5.0%	-0.6%	421.5%	2.2
Cc1ccc(N2C(=O)c3ccccc3C2C(=O)c2ccc(C)c(C)c2O)cc1 (stereo unspecified)	30.8	?	-3.2%	1.1%	5.22µM*	18.2*
CCc1ccc(NC(=O)N(CCN2CCOCC2)Cc2ccc3c(c2)CCCN3CC)cc1	37.5	·	?	-8.5%	?	25.5*
CC(C)CCNC(=O)C1CCN(S(=O)(=O)c2ccc3nc4c(c(C(=O)O)c3c2)CCCCC4)CC1	-9.2	10.6%	?	-2.3%	35.8%	-2.9
CC(C)CC(=O)c1c[nH]c(C(=O)NCc2cccnc2)c1	-7.5	10.4µM*	-0.8%	·	?	1.0
O=C(Nc1ccc2oc(-c3ccccc3Cl)nc2c1)c1ncn[nH]1	112.6*	102.0%	-7.9%	6.4%	·	42.8*
COc1ccc(NC(=O)CCS(=O)(=O)c2ccc3c(c2)CCCN3C(C)=O)cc1Cl	-15.6	·	-1.9%	2.9%	42.6%	-4.3
S=C(NCC1CCCO1)N1CCN(c2nc(-c3ccccc3)cs2)CC1 (stereo unspecified)	-6.7	?	-0.5%	5.4%	55.1%	-3.7
COc1cc(OC)cc(C(=O)NNC(=O)CN2C(=O)NC(C)(c3ccccc3)C2=O)c1 (stereo unspecified)	·	?	-1.5%	·	33.8%	·
CCOc1ccc(OCC)c(NC(=O)C2CCCN(S(=O)(=O)c3cnc[nH]3)C2)c1 (stereo unspecified)	-5.9	·	3.7%	1.9%	4.65µM*	6.0
CCN1CCCC1CNC(=O)c1ccc2c(c1)NC(=O)/C(=C\c1ccc(OC)c(OC)c1)S2 (stereo unspecified)	0.3	4.65µM*	2.7%	4.5%	?	8.8
N#CCC(=O)NCCCc1ccccc1	9.2	10.0%	4.6%	-6.4%	-15.7%	-2.2
C/C(=N\Nc1nncc2ccccc12)c1ccc(O)cc1	53.9*	167.1%	9.1%	22.1%	232.4%	28.0*
CC1=NN(c2ccccc2)C(=O)/C1=C\c1cn(C)c2ccccc12	1.5	?	-0.9%	·	?	-3.9
C/C=C(\C)CN1CCC(n2nccc2NC(=O)c2ccc(OC)cc2)CC1	-17.8	2.5%	0.3%	?	?	3.8
OCC[C@@H]1C[C@H](O)[C@@H](O)[C@]2(OCc3ccccc32)O1	-7.6	1.6%	-1.2%	-14.6%	?	1.5
COc1ccc2c(c1)CCc1c-2n[nH]c1C(=O)NCCC(C)C	88.1*	92.6%	-0.6%	1.9%	1.9%	42.7*
COc1cccc(N2CCN(c3ccc4nnc(CCC(=O)N5CCC(C)CC5)n4n3)CC2)c1	-4.5	8.28µM*	7.3%	0.9%	28.8%	1.7
